# Most compounds without a hit are left out; they make up all but 7.2% or so of the library.
# HEK293 viab = GF-AFC viability counterscreen for inhibitors of alpha-synuclein gene (SNCA) expression; HEK-293-SNCA-luc viability, GF-AFC fluorescence, 24 h; Potency, µM (highest dose often 57.1 µM), for the others: at the highest dose activity change, negative = cytotoxicity, actives largely listed as cytotoxic; 150,000 compounds, 0.12% hits;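 also: 0% = DMSO-treated cells and -100% = medium-only wells without cells; nearly all actives have a fitted effect of over 30% in size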
#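 HEK-293-SNCA-luc cells (1500/well) plated 24 h, then exposed 24 h to a dilution series; GF-AFC added 30 min at 37C, fluorescence 405/540 nm; normalised to medium-only and DMSO wells, Hill fit.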
# NIH3T3 tox = Cytotoxic Profiling in NIH 3T3 Cell Line of Diverse Libraries Using Quantitative High-Throughput Screening | NIH 3T3 viability, CellTiter-Glo ATP luminescence, 48-72 h | Potency, µM (titrated, usually from 96.7 µM), for inactives: at the top dose activity change, negative = cytotoxicity, actives largely listed as inhibitors | 94,000 compounds, 4.3% hits; also: nearly all actives have a fitted effect of over 55% in size
#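 Viability of NIH 3T3 cells after 48 or 72 hr compound treatment at 37 °C was assessed by CellTiter-Glo, with luminescence imaged following a 10 min room-temperature step.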
# SNCA expr inh = Primary qHTS assay for inhibitors of alpha-synuclein gene (SNCA) expression. Potency, µM (series often up to 57.2 µM), for inactives: top-dose activity change, negative = inhibition, usual class: inhibitors. 140,000 compounds, 0.17% hits. HEK-293 SNCA-luciferase knock-in, luminescence, 24 h;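 also: plate controls were DMSO cells for no effect and cell-free wells for full effect; nearly all actives have a fitted effect of over 45% in size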
# Luciferase inh = Firefly luciferase inhibition profiling of diverse chemical library using quantitative high-throughput screening. Luciferin 4-monooxygenase (Photinus pyralis), P08659. purified P. pyralis luciferase, luminescence, biochemical. Potency, µM (doses to about 115 µM), usual class: inhibitors. 76,000 compounds, 2.5% hits. AID 1347043, 2019; also: nearly all actives have a fitted effect of over 65% in size
# Target sequence (P08659 whole entry, looked up): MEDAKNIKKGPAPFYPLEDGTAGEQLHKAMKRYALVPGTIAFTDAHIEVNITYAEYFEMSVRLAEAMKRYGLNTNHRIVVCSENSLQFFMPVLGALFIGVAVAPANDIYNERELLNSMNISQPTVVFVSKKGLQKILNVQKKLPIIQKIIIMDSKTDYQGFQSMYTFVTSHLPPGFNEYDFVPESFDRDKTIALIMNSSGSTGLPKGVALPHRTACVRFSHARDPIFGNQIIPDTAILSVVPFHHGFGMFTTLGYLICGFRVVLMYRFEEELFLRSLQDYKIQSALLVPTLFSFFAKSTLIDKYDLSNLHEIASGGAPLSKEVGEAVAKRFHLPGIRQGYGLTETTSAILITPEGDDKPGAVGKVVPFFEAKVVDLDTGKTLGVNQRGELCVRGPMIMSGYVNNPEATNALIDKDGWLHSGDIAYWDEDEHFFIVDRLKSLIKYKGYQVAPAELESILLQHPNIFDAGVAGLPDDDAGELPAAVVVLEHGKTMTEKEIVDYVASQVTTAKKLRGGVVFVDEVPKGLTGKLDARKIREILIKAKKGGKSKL
#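 Cell-free enzyme assay, 10nM P. pyralis luciferase, luciferin and ATP each at 10uM. Inhibition profiled over a 6-point titration, read as luminescence.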
# HEK cytotox = Cytotoxic Profiling in HEK 293 Cell Line of Diverse Libraries Using Quantitative High-Throughput Screening | HEK 293 viability, ATP luminescence (CellTiter-Glo), 48-72 h | Potency, µM (top dose mostly 115 µM), inactives show top-dose activity change, negative = cytotoxicity, actives largely listed as inhibitors | 94,000 compounds, 6.6% hits | AID 1345083, 2018; also: nearly all actives have a fitted effect of over 60% in size
#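 HEK 293 seeded at 250 cells/well receive compound via pintool. After 48 or 72 hr at 37 degree Celsius, 5% CO2 and 95% humidity, CellTiter-Glo is dispensed and luminescence read following 10 min at room temperature.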
# hNpr1 antagonist = Natriuretic polypeptide receptor (hNpr1) antagonism - Primary qHTS. Atrial natriuretic peptide receptor 1 (Homo sapiens), P16066. HEK293 hNpr1 GloSensor cGMP, ANP-stimulated luminescence. Potency, µM (titrated, usually from 46.3 µM), without a hit: at the highest dose activity change, negative = inhibition, actives largely listed as inhibitors. 76,000 compounds, 1.6% hits. AID 1347048, 2019; calls by dose curve; also: nearly all actives have a fitted effect of over 60% in size
#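 Compound pre-incubated 30 min at room temperature on GloSensor-loaded HEK293 cells stably carrying hNpr1 and the pGS-40F cGMP biosensor. Stimulation uses hNppA at 0.1 nM final; luminescence is taken at baseline and 20 min post-agonist.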
# * = called active by the depositor; i = inactive; u = inconclusive; x = no result shown; [ ] = another dose, or the depositor's remark. Unless noted, calls follow the shape of the dose curve; as a rule, active = well fitted curve in the direction sought with a large enough effect; inconclusive = small, poorly fitted or top-dose-only effect, or another doubt; inactive = no such curve, though single readings can be large; an effect the other way counts as inactive or inconclusive. Unless noted, % is scaled to controls: 0 for no effect and ±100 for the full control effect; potency is read from the fitted curve at half-maximal effect.
SMILES,HEK293 viab,NIH3T3 tox,SNCA expr inh,Luciferase inh,HEK cytotox,hNpr1 antagonist
COc1cccc(N2CCN(C(=O)c3cn4ccnc(-c5ccccc5)c4n3)CC2)c1,-2.9%,u,-21.5%,i,u,-13.8%
Cc1nc2cccnc2n1CC1CCCN(C(=O)Nc2ccc3c(c2)OCCO3)C1 (stereo unspecified),-12.2%,-1.8%,113.9%,i,u,1.7%
CC(=O)N1CCCN(c2ncc(S(C)(=O)=O)c(C3CCCNC3)n2)CC1 (stereo unspecified),6.0%,-1.3%,8.1%,i,-10.2%,2.1%
Cc1nn(-c2ccccc2)c(C)c1[C@@H]1C=C[C@@H](NC(=O)c2ccco2)C1,u,u,6.6%[87.6 µM],i,u,35.5µM*
COCCCn1c(=O)c(C(=O)N2CCN([S+](=O)([O-])c3c(C)noc3C)CC2)nc2cccnc21,4.5%,-20.4%,15.0%,x,i,x
CCN(CC1CCCO1)C(=O)c1ccccc1OC1CCN(C(=O)c2cccnc2)CC1 (stereo unspecified),5.3%,-11.9%,7.3%,i,-9.3%,3.1%
CC1(COc2cccnc2)COc2ccc(C(=O)NCCOc3ccccc3)cc2N1 (stereo unspecified),u,u,u,u,u,8.91µM*
Cc1cc(CNC(=O)c2cccc(F)c2F)c2[nH]c(C)c(C)c2c1,-18.5%,u,7.6%,i,35.5µM*,4.5%
CCS(=O)(=O)c1ncc(Cl)c(C(=O)N2CCN(c3ccc(OC)cc3)CC2)n1,14.1µM*,x,u,x,x,x
O=[S+]([O-])(NC1CCN(c2nccc(Nc3ccccc3F)n2)CC1)c1cccs1,-5.7%[12.5 µM],44.7µM*,22.3%,x,44.7µM*,x
CC(C)(C)c1ccc(-c2cc(C[C@H]3CNCC[C@H]3CC(=O)N3CCCCC3)no2)cc1,u,35.5µM*,u,i,u,4.1%[70.6 µM]
C#CCNC(=O)c1ccc2nnc(Cc3ccc(OC)cc3)n2c1,-3.3%[87.6 µM],-16.9%[138 µM],6.6%[87.6 µM],x,i,x
Cn1cc(-c2cnc(Nc3ccc(F)c(Cl)c3)c3c2CCO3)cn1,-3.1%[87.6 µM],-40.3%[138 µM],3.5%[87.6 µM],i,u,-10.0%[70.6 µM]
Cc1ccc(NC(=O)Cn2c(-c3ccc(Cl)cc3)nc(C)c(CCO)c2=O)cc1,-18.2%,u,-3.5%,i,31.6µM*,-2.5%
O=C(NCc1cccc(F)c1)N1CCC(n2cnnc2C2CC2)C1 (stereo unspecified),13.4%,i,40.7%,i,-3.1%,2.2%
Cc1cnn(CCC(=O)N2CCC(C3CCN(S(C)(=O)=O)CC3)C2)c1 (stereo unspecified),-8.9%[12.5 µM],-3.2%,-5.3%,i,-9.9%,0.8%
Cc1nn(-c2ccccc2)c2c1C(C(C)C)N(C1CCN(C(=O)c3ccc(C(F)(F)F)cc3)CC1)C2=O (stereo unspecified),x,-0.5%,x,x,3.4%,x
Cn1ncc2c(C(=O)NCCc3ccccn3)cc(-c3cccc(C(F)(F)F)c3)nc21,x,u,x,x,31.6µM*,x
Cc1ccc(CN2CCCn3nc(C)c(-c4ccccc4-c4ccccc4)c32)o1,-14.2%[87.6 µM],44.7µM*,u,i,u,u
C[S+](=O)([O-])c1ccc(-c2cc(C(=O)NCC3CC3)nn3cccc23)cc1,u,u,-24.1%,x,u,x
Cn1nccc1C(=O)N1CCCC(c2nc(-c3ccccc3)no2)CCNC(=O)CC1 (stereo unspecified),0.7%,-1.6%,-9.0%,u,3.1%,-0.1%
COc1ccc(-c2onc(C)c2C(=O)NCc2ccccc2)cc1,3.1%,u,-4.4%,i,u,-0.4%
O=C(Nc1ccc(-c2nnc3n2CCCC3)cc1)c1ccccc1F,-1.7%,2.4%,24.9%,i,1.7%,-0.5%
O=C(NCCc1ccccc1)C1CCN(c2nccc(Nc3ccccc3Cl)n2)CC1,-14.0%[12.5 µM],u,8.0%,x,u,x
Cc1cc(Cl)ccc1-n1nc(C)c([C@@H]2C=C[C@@H](NC(=O)c3ccc(N(C)C)cc3)C2)c1C,-19.7%,u,2.4%,17.8µM*,u,u
SMILES,HEK293 viab,NIH3T3 tox,SNCA expr inh,Luciferase inh,HEK cytotox,hNpr1 antagonist
COc1ccccc1Nc1ncc2c(n1)CN(C(=O)c1ccc(Oc3ccccc3)cc1)CCN2,-28.0%,u,u,i,35.5µM*,-3.7%
Cc1ccc(CN2C(=O)C(=O)c3cc(Br)cc(C)c32)cc1,u,x,22.4µM*,x,x,x
CCc1cccc2c(C(CC(=O)NCCC(C)C)c3cccc(OC)c3OC)c[nH]c12 (stereo unspecified),-8.8%,u,5.9%,i,44.7µM*,-1.0%
Cc1cc(CN(C)c2ccc(-c3nc(COc4ccccc4)no3)cn2)on1,0.4%,u,156.2%,u,u,15.8µM*
COc1ccc(-c2cc(C[C@H]3CNCC[C@H]3CC(=O)Nc3ccccc3)no2)cc1,1.8%[87.6 µM],39.8µM*,17.2%[87.6 µM],i,44.7µM*,-21.1%[70.6 µM]
Cc1ccccc1-c1nccc2c(=O)cc(C3=CCOCC3)oc12,-10.6%[87.6 µM],u,-28.0%[87.6 µM],i,u,0.7%[70.6 µM]
O=C(Cc1ccc(F)cc1)N1CC(c2nnc(-c3ccncc3)o2)C2(CCOCC2)C1 (stereo unspecified),7.6%,-11.4%,-11.0%,i,-22.1%,1.4%
CNC(=O)c1ccc(OC)c(-c2cc(N)nc3[nH]ccc23)c1,-1.8%,4.8%,-12.0%,i,2.4%,3.3%
COc1ccc(N2C(=O)CSC23CCN(C(=O)Nc2ccc([N+](=O)[O-])cc2)CC3)cc1,4.4%,u,-2.0%,i,25.1µM*,-3.7%
O=[S+]1([O-])NCC2(CCN(Cc3ccccc3C(F)(F)F)CC2)Nc2ccccc21,10.0%,i,-28.9%,i,u,6.2%
CC1(c2ccccc2)N(Cc2ccc(O)cc2)C(=O)OC12CCN(Cc1c[nH]c3ccccc13)CC2 (stereo unspecified),-22.3%,10µM*,-5.2%,i,u,u
COc1ncccc1-c1nc(-c2c(C)noc2C)cc2[nH]c(C)cc12,-3.8%[87.6 µM],u,71.4%[87.6 µM],i,u,3.1%[70.6 µM]
CC(C)CCNC(=O)c1cnc2c(c1)N(C(=O)Cc1ccc(C(C)C)cc1)CCC2,-8.1%[87.6 µM],100µM*,-13.3%[87.6 µM],i,100µM*,-22.8%[70.6 µM]
CC(C)(C)c1ccc(-c2cc(C[C@H]3CNCC[C@H]3CC(=O)N3CCN(c4ccc(F)cc4)CC3)no2)cc1,-4.6%,u,-9.4%,i,u,-2.6%
O=C(NCc1ccc(F)cc1)C1CCN(C(=O)c2ncn3c2COC(c2ccc(Cl)cc2)C3)CC1 (stereo unspecified),-0.3%,-0.8%,u,u,7.8%,1.3%

# Assay outcomes deposited in PubChem by National Center for Advancing Translational Sciences (NCATS).
